Measurements reported in publication PMC12136788.
In all, about 5,800 sequences were measured (“enrichment r”: median about 0.68, highest 2% from about 11 on). Only a sample is shown.

B1: chr1:113590523:113590624:+|CDS|ENSG00000081026|unk|FALSE|unique (ssRNA)
RNA: GGGAGUUCUACAGUCCGACGAUCUCAUCUGACUGGAUGAAGACUGUUCCAAGUUACAACCAAACAAAUAGCUCCAUGGACUUUAGAAAUUAUAUGAUGAGAGAUGAGACUCUGGAACCACUGCCCAAAAACUGGGAAAUGGCCCAACAGAGGAUUGAGCAUCA
B2: chr4:127885990:127886091:+|CDS|ENSG00000142731|msi1|FALSE|unique (ssRNA)
RNA: GGGAGUUCUACAGUCCGACGAUCAUUACUUAUCGGGAGACCACCCUUCGACACUGACACAGUCAAGAACACAUUAAAUAAAGUAGUAUUGGCAGAUUAUGAAAUGCCAUCUUUUUUGUCAAUAGAGGCCAAGGACCUUAUUCACAACAGAGGAUUGAGCAUCA
B3: chr8:23842656:23842757:-|3pUTR|ENSG00000159167|msi1|total|mutant (ssRNA)
RNA: GGGAGUUCUACAGUCCGACGAUCCCCCAAACUUAUGGACACUGCCUCCGCCUCUUGGAAAUCAGGCCGACCAUAUUCUAAGUCCGACUCUUCCCCUCCCUCCCACACUUCCCACCCCCAGGCAAGGCUGACUUCUCUGAAUCACAACAGAGGAUUGAGCAUCA
B4: ENSG00000070961:be:win_3851|3pUTR|ENSG00000070961|bound_else_gene|NA|bound_elsewhere_windowed (ssRNA)
RNA: GGGAGUUCUACAGUCCGACGAUCUUUUUGGGGGGUGGGAGAAAUGAACUGACAGAUAAACAGUAACUCAGCGUAAGUGACCUGUGGAUCAUCAGUAGUACCCAAGCAUGGUCCUGAACAGUGUAUUAGCAGAGCUUUAGUUUACAACAGAGGAUUGAGCAUCA
B5: chr19:34227675:34227687:+|3pUTR|ENSG00000257103|msi1_unk|FALSE|overlapping (ssRNA)
RNA: GGGAGUUCUACAGUCCGACGAUCUUAAAACAUGAGCAUUAAAUAUAUUUGGAAUAGCAGAAGGUUAAGUAAUUUCUUAUGUAUAGUUAAACUAAAGCAGUACUUCAGUGGGACUUAACAAGUAUUUUUUCAUCACUGAAAGGUCAACAGAGGAUUGAGCAUCA
B6: chr19:51415897:51416167:-|CDS|ENSG00000142512|control|control|control (ssRNA)
RNA: GGGAGUUCUACAGUCCGACGAUCGCCACACUGAGCUGGGUCCUGCAGAACAGAGUCCUCUCCUCGUCCCAUCCCUGGGGCCCUAGACCCCUGGGGCUGGAGCUGCCCGGGGUGAAGGCUGGGGAUUCAGGGCGCUACACCUGCCAACAGAGGAUUGAGCAUCA
B7: chr1:180199467:180199568:+|3pUTR|ENSG00000116260|msi1|FALSE|unique (ssRNA)
RNA: GGGAGUUCUACAGUCCGACGAUCCACAGGAACAAUUUCCUCAAGGAGACAGUGGCAUGGAGCUUUGAAAGACGAGUAGGUGUUAGCAAGGAAAUAAGGAGGAACGGGGGUUACGGGCAGAGGAGAAAGCACAUGCCAAGUCAGCAACAGAGGAUUGAGCAUCA
B8: chr15:55376998:55377117:-|CDS|ENSG00000260916|unk|total|mutant (ssRNA)
RNA: GGGAGUUCUACAGUCCGACGAUCUAUCUAUAUUGGAACUGCCAGUGAUGAUUCUGAUAUUGUUACCCUUGAGCCACCUAAGUCCGAAGAAAUUGGAAAUCAAGAAGUUGUCAUUGUUGAAGAAGCACAGAGUUCAGAAGACUUCAACAGAGGAUUGAGCAUCA
B9: chr15:63774837:63774950:-|CDS|ENSG00000103657|unk|FALSE|unique (ssRNA)
RNA: GGGAGUUCUACAGUCCGACGAUCGUAACAACAUUUCUUAAAGGAGUCACUAUUCCUAAUUCUGGGGCAGACACUUUAGGUCGUAGAUUAGCUUCUGAGUUGCUGCUUGGUUUGGCAGCUCAACGAGGCUCAUUGCGAUAUCUUCAACAGAGGAUUGAGCAUCA
B10: chr12:68660398:68660499:+|3pUTR|ENSG00000127314|msi1|total|mutant (ssRNA)
RNA: GGGAGUUCUACAGUCCGACGAUCUUGAGGUGGCCAAAUGUAAACUAAAAGCCUUAAUUAAAGUGGUGCAAUUUUGUAUAACUCCGCAUCAGCCGUUCAAUAAAUUUGGAUUGCCAUGCAAGGGCUUGCAUUAUAAUUACUUGCCAACAGAGGAUUGAGCAUCA
B11: chr5:103029089:103029184:+|3pUTR|ENSG00000145730|msi1_unk|FALSE|overlapping (ssRNA)
RNA: GGGAGUUCUACAGUCCGACGAUCAACCAAGCUUUGAUUUAGAUUGAGUAAGAUUUACCCAGAAUGUCAGAUUCCUUUCCCUUUAGCACGUUUAAAGUUCUGUGUAUUUAAUUGUAAACUGUACUAGUCUGUGUGGGACUGUACCAACAGAGGAUUGAGCAUCA
B12: chr2:32415436:32415554:+|CDS|ENSG00000115760|unk|FALSE|unique (ssRNA)
RNA: GGGAGUUCUACAGUCCGACGAUCUGGGACUUUGGUUCAGUGCUUGAGGCUGCCAAAGUUUGCAGAGGAGGAGAAUCUUUGUAUAGACUCAAUAACUCCUUGUGCUGACGGAAUUCAUUUGUUGGUAGGACUGCGGACAUGCCCCAACAGAGGAUUGAGCAUCA
B13: chr1:43978039:43978149:+|3pUTR|ENSG00000117410|unk|total|mutant (ssRNA)
RNA: GGGAGUUCUACAGUCCGACGAUCGGCCGUGCCUCACUUUUAUUUAUUGCUGGUUUUCCUGGGACAGCUGGAGCUGUGUCCCUCCGCCUUUCAGAGGCUUGGUGUUCAGGGCCCUCCCUGCACUCCCCUCUUGCUGCGUGUUGACAACAGAGGAUUGAGCAUCA
B14: ENSG00000107863:be:win_5401|CDS|ENSG00000107863|bound_else_gene|NA|bound_elsewhere_windowed (ssRNA)
RNA: GGGAGUUCUACAGUCCGACGAUCAGACAUACACUAGGAGGGCACAGAGAUGCUACCGAAAUCAGCGUUUUGAAUUUUUGGAAAGUGCAUGAGCAGAGCGGGGAGAGAGAAUCUGAACUUUCAGCUGUAAACCGGUUAAAACCACAACAGAGGAUUGAGCAUCA
B15: ENSG00000156976:stop:overlap|stop_codon|ENSG00000156976|stop_codon|NA|stop_codon (ssRNA)
RNA: GGGAGUUCUACAGUCCGACGAUCCUUUGGUUAUAAAUUAUGAUCUACCUACCAAUCGUGAAAACUAUAUUCACAGGAGUCGAUAGCAGCAGUUGGUGACGAGAUGGCACUCAGAAACGGCGUUGACGUAAUUUAGGACGUGGACAACAGAGGAUUGAGCAUCA
B16: chr2:159967538:159967678:-|CDS|ENSG00000153246|control|control|control (ssRNA)
RNA: GGGAGUUCUACAGUCCGACGAUCUAGUGAAGAGUGUUCAGUUUCUAUGCCUAGUAUCUGUAAGCGAAAAAAGGUUUGGCUCAUAGAGAAAAAGAAAGAUACACCAAAACAACAUGGAACGUGUCCCAAAGGAUGGCUAUAUUUCAACAGAGGAUUGAGCAUCA
B17: ENSG00000187498:stop:overlap|stop_codon|ENSG00000187498|stop_codon|NA|stop_codon (ssRNA)
RNA: GGGAGUUCUACAGUCCGACGAUCAGGUGAACCGGGACCUCCUGGAUUGCCAGGCUCCGUGGGGUCUCCAGGAGUUCCAGGAAUAGGCCCCCCUGGAGCUAGGGGUCCCCCUGGAGGACAGGGACCACCGGGGUUGUCAGGCCCCAACAGAGGAUUGAGCAUCA
B18: chr10:71816642:71816777:-|3pUTR|ENSG00000197746|msi1_unk|total|mutant (ssRNA)
RNA: GGGAGUUCUACAGUCCGACGAUCUUGUUUGGGGUUCUGUGGGUUUGGGUGGGAAGAGGGCCAUCUGCCUGAAUGUAACCUGCCCGCUCUCCGAAGGCCCUGCGGGCCUGGCUUGUGUGAGCGUGUGGACAGUGGUGGCCGCGCCAACAGAGGAUUGAGCAUCA
B19: chr20:35276351:35277713:-|three_prime_utr|ENSG00000126005|control|control|control (ssRNA)
RNA: GGGAGUUCUACAGUCCGACGAUCCUCCUCUCCCCACGUCCCUGCGUCUCUUACACCCCCUCCCACCCGAGGCUCCCCAGAGAUAGCAGAGAAUUCGAAGAGGUCGCCGGGGACUGGAAAGAAGUCCCGGCAGGGCCGCCUUCGCAACAGAGGAUUGAGCAUCA
B20: chr2:42328916:42329027:+|CDS|ENSG00000143924|unk|FALSE|unique (ssRNA)
RNA: GGGAGUUCUACAGUCCGACGAUCAGAAGGAUCUGAUGGGACAGAUAUCAAUGCACUGGUGCGAUCCCACAAUAGAAAGGUGAUAGCUGUUGCCGAUGACUUUUGUAAAGUCCAUCUGUUUCAGUAUCCCUGCUCCAAAGCAAACAACAGAGGAUUGAGCAUCA
B21: chr1:28742582:28742694:+|CDS|ENSG00000198492|unk|FALSE|bound_elsewhere (ssRNA)
RNA: GGGAGUUCUACAGUCCGACGAUCAGCAACGGAGAGCCCCACUUCCUACCAGAUGCAAUGUUUGGGCAACCAGGAGCCCUAGGUAGCACUCCAUUUCUUGGUCAGCAUGGUUUUAAUUUCUUUCCCAGUGGGAUUGACUUCUCACAACAGAGGAUUGAGCAUCA
B22: chr1:235182574:235182675:-|CDS|ENSG00000054267|unk|FALSE|unique (ssRNA)
RNA: GGGAGUUCUACAGUCCGACGAUCUUUGACCAACAACAGAAAUGAUCUUAUUUCAAAGGAGGAACAGAACAGUUCAUCUUUGCUAGAAGAAAACAAAGUUCAUGCAGAUUUGGUAAUAUCCAAACCAGUGUCAAAAUCUCCAGACAACAGAGGAUUGAGCAUCA

Biological target: T1, UNK ZnF1-6 (called full-length) (human, UniProt Q9C0B0 30-357)
T1 sequence: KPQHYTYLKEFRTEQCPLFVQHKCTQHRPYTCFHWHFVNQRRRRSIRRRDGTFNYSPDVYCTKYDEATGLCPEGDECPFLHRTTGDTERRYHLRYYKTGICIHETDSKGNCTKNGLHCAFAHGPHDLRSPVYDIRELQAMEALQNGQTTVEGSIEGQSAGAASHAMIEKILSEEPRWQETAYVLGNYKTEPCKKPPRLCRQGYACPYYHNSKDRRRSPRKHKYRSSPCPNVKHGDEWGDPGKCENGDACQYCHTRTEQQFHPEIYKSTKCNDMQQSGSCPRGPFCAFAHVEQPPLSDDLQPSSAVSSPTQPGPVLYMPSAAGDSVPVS
Experiment: nsRBNS (natural sequence RNA bind-n-seq); RBNS binding buffer (assumed for nsRBNS): 25 mM Tris pH 7.5, 150 mM KCl, 3 mM MgCl2, 0.01% Triton X-100, 500 ug/ml BSA, 20 U/ml SUPERase-In, 4 C; UNK is unkempt and MSI1 is Musashi-1; names of the RNAs are library labels; protein concentration not given here; high values mean tight binding

| Binder | binding signal [enrichment R] |
| --- | --- |
| B1 | 1.15 |
| B2 | 1.26 |
| B3 | 1.07 |
| B4 | 1.18 |
| B5 | 1.37 |
| B6 | 0.641 |
| B7 | 1.51 |
| B8 | 0.258 |
| B9 | 0.542 |
| B10 | 0.352 |
| B11 | 1.16 |
| B12 | 0.624 |
| B13 | 0.779 |
| B14 | 0.693 |
| B15 | 0.52 |
| B16 | 0.378 |
| B17 | 0.745 |
| B18 | 0.901 |
| B19 | 0.869 |
| B20 | 0.424 |
| B21 | 0.665 |
| B22 | 0.258 |
